Screening data from PubChem.
HT1080-NT tox – kills 2HG-producing HT-1080-NT fibrosarcoma cells; AID 686970; Potency, µM (doses to about 46.1 µM), for the others: top-dose activity, negative = less viability, hits mostly cytotoxic; 360,000 tested, 1.6% active; HT-1080-NT fibrosarcoma viability, CellTiter-Glo ATP luminescence, 48 h;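 note: NT is the 2HG producing partner of a matched IDH1 knockdown line; potency is the fitted concentration of half-maximal effect; 0% = DMSO-treated cells and -100% = media-only wells without cells; nearly all actives have a fitted effect of over 55% in size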
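Read-out is CellTiter-Glo luminescence after 10 minutes at room temperature, following 48 hours' compound treatment of HT-1080-NT cells (750 cells/well, RPMI, 5% FBS, 37 degrees C).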
IL-1B inflam inh – inhibitors of inflammasome signaling (IL-1 beta secretion); THP-1 LPS/ATP IL-1B secretion, AlphaLISA, 16 h; active compounds read low; activity change, % at 57.5 µM; 360,000 tested, 4.7% active; AID 743279; in the data active = activity change below about -50%; inconclusive = mostly about -30% to -49%
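THP-1 cells pretreated 1 hr with compounds (up to 57.5 uM final), then stimulated with LPS (250 ng/mL final) plus ATP (1.25 mM final); secreted IL-1B measured by AlphaLISA after 16 hr, decreased signal indicating inhibition.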
TDP1 cell noCPT – qHTS for Inhibitors of human tyrosyl-DNA phosphodiesterase 1 (TDP1): qHTS in cells in absence of CPT; 420,000 tested, 15% active; Potency, µM (titrated, usually from 46.2 µM), for the others: top-dose activity change, negative = growth inhibition, most hits filed as inhibitors; DT40 Tdp1-/- hTDP1 cells, no CPT, ATP luminescence, 48 h; note: potency is the fitted concentration of half-maximal effect; nearly all actives have a fitted effect of over 55% in size
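Chicken DT40 Tdp1-/- cells stably complemented with human TDP1 were seeded at 400 cells/well with DMSO in place of 20 nM camptothecin. After compound pinning, cells grew at least 48 hr at 37 °C; viability read by CellTiter-Glo luminescence.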
TDP1 cell CPT – growth inhibition of DT40 Tdp1-/-;hTDP1 cells with camptothecin (screen for TDP1 inhibitors); chicken DT40 Tdp1-/-;hTDP1 cells + 20 nM CPT, ATP luminescence, 48 h; Potency, µM (doses to about 46.2 µM), for inactives: top-dose activity change, negative = growth inhibition, most hits filed as inhibitors; 420,000 tested, 12% active; AID 686979; note: potency is the fitted concentration of half-maximal effect; nearly all actives have a fitted effect of over 55% in size
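Chicken DT40 Tdp1-/- cells complemented with human TDP1, 400 cells/well, exposed to compounds plus 20 nM camptothecin for at least 48 h at 37 C; viability read as ATP content by CellTiter-Glo luminescence.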
HT1080 IDH1KD tx – toxicity to HT-1080 IDH1 knockdown cells (counter line). HT-1080 IDH1 knockdown viability, ATP luminescence, 48 h. Potency, µM (top dose mostly 46.1 µM), for the others: at the highest dose activity, negative = toxicity, most hits filed as cytotoxic. 360,000 tested, 2% active;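 note: potency is the fitted concentration of half-maximal effect; 0% = DMSO wells and -100% = cell-free medium wells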
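Viability of IDH1-knockdown HT-1080 fibrosarcoma cells was assessed by CellTiter-Glo after 48 h at 37 °C with titrated compound; concentration-effect curves were classified by fit quality and response size.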
* marks the source's active call; other numbers are inactive results; ? = inconclusive; nt = no result shown; [ ] = another dose, or the depositor's remark. Sampled rows, rich in hits. Any-hit rate of the full collection: about 19%. Unless noted, calls come from the whole dose curve; as a rule, active = well fitted curve in the direction sought with a large enough effect; inconclusive = small, poorly fitted or top-dose-only effect, or another doubt; inactive = no such curve, though single readings can be large; an effect the other way counts as inactive or inconclusive. Unless noted, % is set by controls: 0 for no effect and ±100 for the full control effect.

SMILES | HT1080-NT tox | IL-1B inflam inh | TDP1 cell noCPT | TDP1 cell CPT | HT1080 IDH1KD tx
Cc1ccc(S(=O)(=O)Cc2ccc(C(=O)N3CCCCC3C)cc2)cc1 (centres undefined) | 0% | 17 | -26% | -28% | 0%
COc1cccc(Nc2c(Nc3cccc(OC)c3)c(=O)c2=O)c1 | 3% | 14 | 4% | 4% | 8%
COC(=O)C1=C(C)Nc2nc3ccccc3n2C1c1ccccc1F (centres undefined) | -6% | 11 | ? | ? | -6%
COc1cccc(CN(C(=O)c2cc3ccccc3oc2=O)C2CCS(=O)(=O)C2)c1 (centres undefined) | 12% | 2 | 18% | 1% | 13%
CN(C)c1nccc(Nc2ccccc2)c1C#N | 11% | -10 | 21µM* | ? | 12%[9.24 µM]
CC(=O)c1c(C)[nH]c(C(=O)CSc2nnc(-c3ccco3)n2Cc2ccccc2)c1C | -1% | 0 | 16µM* | 23µM* | -20%
CCN(CC)S(=O)(=O)c1ccc(N/N=C/c2ccc(O)cc2)nc1 | -28% | 1 | -27% | ? | -16%
CC(Oc1ccc(F)cc1)C(=O)Nc1cccc(S(=O)(=O)N(C)c2ccccc2)c1 (centres undefined) | -18% | 9 | 16µM* | ? | -5%
O=C(CN1CCN(Cc2ccc(F)cc2)C1=O)NCc1ccc(F)cc1 | nt | nt | -14% | -27% | nt
CN(C)C(=S)Nc1nc2ccccc2s1 | -6% | 20 | 2.6µM* | 3.7µM* | -9%
Cc1nnc(N2CCN(c3ccccc3F)CC2)c2c1nnn2Cc1ccccc1 | nt | nt | 16µM* | ? | nt
O=C(N/N=C/c1cccs1)c1cc(-c2ccc3ccccc3c2)n[nH]1 | ? | ? | 21µM* | ? | ?
O=C1CC(c2ccc(O)c(O)c2)Oc2cc(O)cc(O)c21 (centres undefined) | 4% | 2 | ? | -23% | -6%
Cc1ccc(-c2nnc3n2N=C(c2ccc(Br)cc2)CS3)cc1 | -9% | -20 | ? | 23µM* | 0%
CCCn1c(=O)[nH]c(=O)c2c1nc(-c1ccccc1)n2CCN1CCOCC1 | 7% | -7 | 1% | 8% | 7%
O=C(NC1CC(=O)N(c2ccc3c(c2)OCCO3)C1)c1c(F)cccc1Cl (centres undefined) | nt | nt | 0% | 6% | nt
COc1ccc(S(=O)(=O)Nc2cccc(N(C)S(C)(=O)=O)c2)cc1C | -3% | 10 | 21µM* | 26µM* | 8%
CC(Sc1nnc(-c2ccco2)n1N)C(=O)NCc1ccc2c(c1)OCO2 (centres undefined) | 9% | -2 | 4% | -10% | 9%
O=C(CCCN1C(=O)S/C(=C\C=C\c2ccccc2)C1=O)Nc1ccc(O)cc1 | ? | -78* | ? | ? | 21µM*
COc1ccccc1CC(=O)N1CCC(CCC(=O)NC2CC2)CC1 | 13% | 33 | 1% | -7% | 2%
CCn1cc(C(=O)OCC(=O)Nc2cccc(Cl)c2C)c(=O)c2ccc(C)nc21 | nt | nt | -11% | -5% | nt
CCOC(=O)N1CCN(C(=O)C2CCC(CNS(=O)(=O)c3ccc(Cl)cc3)CC2)CC1 (centres undefined) | 17% | 10 | ? | ? | 10%
CCN(CC)S(=O)(=O)c1ccc(-c2nnc3sc4cccc(C)c4n23)cc1 | -14% | 11 | ? | 23µM* | -5%
COc1ccc(Cl)cc1-c1nc(SCC(=O)NCC2CCCO2)n[nH]1 (centres undefined) | -6% | 5 | 5% | -17% | -2%
Cc1ncc2c(c1CNC(=O)c1ccccc1F)CCN(C(=O)c1ccc3c(c1)OCCO3)C2 | nt | nt | 0.13µM* | 0.058µM* | nt
CCOC(=O)c1c(C)n(-c2ccc(OC)cc2)c2ccc(O)c(CN(C)C)c12 | ? | -30 | 16µM* | 26µM* | 21µM*
Cn1c(=O)c2c(nc(NN=C3CCCC3)n2C)n(C)c1=O | -3% | ? | ? | -24% | -2%
COc1cccc(C(=O)C2CCCN(Cc3cn(C)nc3-c3ccccc3)C2)c1 (centres undefined) | -11% | -11 | ? | 23µM* | -19%
CNC(=S)N1N=C(c2ccc(Br)cc2)CC1c1ccc(Br)cc1 (centres undefined) | 7% | ? | 12µM* | 15µM* | -4%
C/C(=N\NC(=S)NCCc1ccccc1)c1cccc(Br)c1 | -3% | 34 | ? | ? | 0%
